Source: PubChem BioAssay
The source made the active and inactive calls.

Columns and labels:
[1] = system: Plasmodium falciparum Sir2 (PF13_0152, Sir2A); test: Plasmodium falciparum Sir2A binding compounds – biochemical, small-molecule microarray, 635 nm fluorescence, primary screen (AID 1098); details: fluorescence 635 nm, higher = more signal;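 note: score merges spot fluorescence intensity with its signal-to-noise ratio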
[2] = probe aDKK1 binding to arrayed compounds – biochemical, biotinylated probe, 635/667 nm fluorescence, primary screen (AID 1099); details: small-molecule microarray, higher = more signal;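 note: score merges 667nm spot fluorescence with signal to noise across triplicate slides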
[3] = probe aCHRDL2 binding to arrayed compounds – biochemical, biotinylated probe, 635/667 nm fluorescence, primary screen (AID 1100); details: small-molecule microarray, higher = more signal
[4] = change in splice reporter luminescence, either direction, cell-based, HEK293, spliceosome inhibition project, primary screen (AID 1101); details: HEK293 splicing luciferase reporter, 24 h, higher = more signal, called active from +8 up or from −8 down;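 note: HEK293 cells carrying a splicing-competent luciferase reporter gene; test concentration not given here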
[5] = molecular target: Fibroblast growth factor 10 (Homo sapiens) (UniProt O15520); test: compounds binding fibroblast growth factor 10 – biochemical, small-molecule microarray, 635 nm fluorescence, primary screen (AID 1102); details: FGF10 binding, fluorescence 635 nm, higher = more signal
[6] = system: glycogen synthase kinase-3 (GSK3A per assay name; protocol says GSK3B); test: compounds binding glycogen synthase kinase-3 – biochemical, small-molecule microarray, 635 nm fluorescence, GSK3A, primary screen (AID 1103); details: fluorescence 635 nm, higher = more signal; note: the record names both GSK3A and GSK3B
[7] = molecular target: Epidermal growth factor receptor (Homo sapiens) (UniProt P00533); test: compounds binding epidermal growth factor receptor – biochemical, small-molecule microarray, 635 nm fluorescence, primary screen (AID 1104); details: EGFR binding, higher = more signal;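 note: score merges 667 nm emission intensity with spot signal to noise over triplicate slides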
[8] = molecular target: Follistatin-related protein 3 (Homo sapiens) (UniProt O95633); test: compounds binding follistatin-related protein 3 – biochemical, small-molecule microarray, 635 nm fluorescence, primary screen (AID 1105); details: FSTL3 binding, higher = more signal;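 note: score merges emission near 667 nm and signal to noise per printed spot across three slides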
[9] = molecular target: Dickkopf-related protein 1 (Homo sapiens) (UniProt O94907); test: small molecules binding DKK1 protein – biochemical, small-molecule microarray, 635 nm fluorescence scan, primary screen (AID 1106); details: higher = more signal;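 note: score merges emission near 667 nm with signal to noise over three replicate slides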
[10] = system: Inhibin beta A chain (activin A); test: small molecules binding activin A – biochemical, small-molecule microarray, 635 nm fluorescence scan, primary screen (AID 1107); details: INHBA, higher = more signal;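 note: mouse activin A protein probed at 4.33 µg/mL on printed slides; score merges bound-protein fluorescence near 667 nm with spot signal-to-noise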
[11] = system: Human papillomavirus type 1a protein E7 (residues 44-93); test: small molecules binding HPV E7 44-93 – biochemical, small-molecule microarray, residues 44-93, 635 nm fluorescence, primary screen (AID 1108); details: fluorescence 635 nm, higher = more signal;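 note: E7 fragment applied at 1 µg/mL in TBST for 1 h at 4 C; score combines spot fluorescence with its signal to noise ratio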
[12] = hepatitis C replication reporter changes, two-sided – Huh7 cells, luciferase reporter, HCV replication inhibitor project, primary screen (AID 1109); details: Huh7 HCV replicon luciferase reporter, 48 h; higher = more signal;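 note: huh7 hepatoma cells harbouring a luciferase neomycin HCV replicon reporter; luciferase luminescence as measure of HCV replicon replication; test concentration not given here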
[13] = molecular target: Left-right determination factor 2 (Homo sapiens) (UniProt O00292); test: small molecules binding LEFTY2 protein – biochemical, small-molecule microarray, 635 nm fluorescence scan, primary screen (AID 1110); details: higher = more signal
[14] = molecular target: Calmodulin-1 (Homo sapiens) (UniProt P0DP23); test: small molecules binding calmodulin-1 with EGTA – biochemical, small-molecule microarray, Cy5-labelled CALM1, profiling panel (AID 1111); details: Cy5-CALM1 binding fluorescence, higher = more signal;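 note: labelled calmodulin applied in Tris saline Tween buffer holding calcium plus EGTA and DTT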
[15] = molecular target: Calmodulin-1 (Homo sapiens) (UniProt P0DP23); test: small molecules binding Ca-loaded calmodulin-1 – biochemical, small-molecule microarray, Cy5-labelled CALM1, plus calcium, artefact control for SMM control-protein annotation, profiling panel (AID 1112); details: Cy5-CALM1 binding fluorescence, higher = more signal;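 note: score merges spot fluorescence with signal to noise from triplicate slides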
[16] = probe aWnt5a binding to arrayed compounds – biochemical, biotinylated probe, 635/667 nm fluorescence, primary screen (AID 1113); details: small-molecule microarray, higher = more signal;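 note: score merges 667 nm fluorescence intensity with signal-to-noise per printed feature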
[17] = probe aShh binding to arrayed compounds – biochemical, biotinylated probe, 635/667 nm fluorescence, primary screen (AID 1114); details: small-molecule microarray, higher = more signal;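 note: probe is biotin-labelled aShh protein from a stem cell growth factor screen; measures binding of labelled protein to compounds printed on the slide; score merges feature fluorescence at 667 nm with signal-to-noise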
[18] = probe aNog binding to arrayed compounds – biochemical, biotinylated probe, 635/667 nm fluorescence, primary screen (AID 1115); details: small-molecule microarray, higher = more signal;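 note: probe is biotinylated aNog protein used at 0.15 µg/mL for 1 h at 4 C; z-score combines 667 nm fluorescence of each spot with its signal to noise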
[19] = molecular target: Torsin-1A-interacting protein 1 (Homo sapiens) (UniProt Q5JTV8); test: compound microarray binding of lysate hLAP1 – cell lysate, small-molecule microarray, COS7 lysate, 635/667 nm fluorescence, primary screen (AID 1116); details: 635 nm fluorescence, higher = more signal
[20] = molecular target: Alpha-bungarotoxin (Bungarus multicinctus) (UniProt P60615); test: compounds binding labelled alpha-BTX control protein – biochemical, small-molecule microarray, Alexa647 label, 635/667 nm fluorescence, artefact control for SMM control protein annotation, profiling panel (AID 1117); details: alpha-BTX-A647 binding fluorescence, higher = more signal
Sequence of Alpha-bungarotoxin (Bungarus multicinctus) (P60615 whole entry, looked up): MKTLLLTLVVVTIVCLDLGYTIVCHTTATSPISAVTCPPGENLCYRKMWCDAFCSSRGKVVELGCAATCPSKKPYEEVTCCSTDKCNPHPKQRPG

Sequence of Fibroblast growth factor 10 (Homo sapiens) (O15520 whole entry, looked up): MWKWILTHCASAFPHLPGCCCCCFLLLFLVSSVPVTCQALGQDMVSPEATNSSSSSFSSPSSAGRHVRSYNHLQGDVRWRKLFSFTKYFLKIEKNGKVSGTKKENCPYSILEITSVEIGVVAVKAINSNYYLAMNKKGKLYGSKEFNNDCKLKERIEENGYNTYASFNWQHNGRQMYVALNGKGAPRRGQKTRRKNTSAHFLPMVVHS
Sequence of Follistatin-related protein 3 (Homo sapiens) (O95633 whole entry, looked up): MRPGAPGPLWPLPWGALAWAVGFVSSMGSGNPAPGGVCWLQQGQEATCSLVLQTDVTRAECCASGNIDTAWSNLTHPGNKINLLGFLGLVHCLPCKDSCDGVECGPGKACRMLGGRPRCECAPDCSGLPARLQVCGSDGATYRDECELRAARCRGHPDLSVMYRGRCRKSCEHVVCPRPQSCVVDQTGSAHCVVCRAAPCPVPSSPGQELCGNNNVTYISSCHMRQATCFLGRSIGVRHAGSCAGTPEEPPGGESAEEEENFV
Sequence of Dickkopf-related protein 1 (Homo sapiens) (O94907 whole entry, looked up): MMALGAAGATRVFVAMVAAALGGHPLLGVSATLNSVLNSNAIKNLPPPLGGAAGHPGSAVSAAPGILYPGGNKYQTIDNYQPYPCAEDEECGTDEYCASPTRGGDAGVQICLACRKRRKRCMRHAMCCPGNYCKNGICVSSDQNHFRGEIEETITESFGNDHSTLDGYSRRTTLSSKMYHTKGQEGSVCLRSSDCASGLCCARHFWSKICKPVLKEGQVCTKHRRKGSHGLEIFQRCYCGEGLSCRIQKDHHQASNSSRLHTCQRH
Sequence of Torsin-1A-interacting protein 1 (Homo sapiens) (Q5JTV8 whole entry, looked up): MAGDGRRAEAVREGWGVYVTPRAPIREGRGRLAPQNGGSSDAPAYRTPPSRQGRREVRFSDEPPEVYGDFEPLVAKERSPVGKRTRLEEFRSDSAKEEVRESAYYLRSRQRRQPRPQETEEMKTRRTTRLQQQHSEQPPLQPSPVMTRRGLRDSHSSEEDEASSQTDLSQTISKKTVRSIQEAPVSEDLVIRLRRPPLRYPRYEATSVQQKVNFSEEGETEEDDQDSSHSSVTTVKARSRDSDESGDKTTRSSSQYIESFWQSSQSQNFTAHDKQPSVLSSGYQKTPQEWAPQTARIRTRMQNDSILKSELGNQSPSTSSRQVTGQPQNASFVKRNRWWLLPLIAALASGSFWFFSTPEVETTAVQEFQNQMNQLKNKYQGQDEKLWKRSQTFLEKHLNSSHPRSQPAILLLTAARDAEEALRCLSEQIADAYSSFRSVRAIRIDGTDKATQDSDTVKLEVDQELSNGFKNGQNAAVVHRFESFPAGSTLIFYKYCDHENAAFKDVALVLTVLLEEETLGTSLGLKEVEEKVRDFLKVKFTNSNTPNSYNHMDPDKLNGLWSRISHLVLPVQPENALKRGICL
Sequence of Epidermal growth factor receptor (Homo sapiens) (P00533 whole entry, looked up): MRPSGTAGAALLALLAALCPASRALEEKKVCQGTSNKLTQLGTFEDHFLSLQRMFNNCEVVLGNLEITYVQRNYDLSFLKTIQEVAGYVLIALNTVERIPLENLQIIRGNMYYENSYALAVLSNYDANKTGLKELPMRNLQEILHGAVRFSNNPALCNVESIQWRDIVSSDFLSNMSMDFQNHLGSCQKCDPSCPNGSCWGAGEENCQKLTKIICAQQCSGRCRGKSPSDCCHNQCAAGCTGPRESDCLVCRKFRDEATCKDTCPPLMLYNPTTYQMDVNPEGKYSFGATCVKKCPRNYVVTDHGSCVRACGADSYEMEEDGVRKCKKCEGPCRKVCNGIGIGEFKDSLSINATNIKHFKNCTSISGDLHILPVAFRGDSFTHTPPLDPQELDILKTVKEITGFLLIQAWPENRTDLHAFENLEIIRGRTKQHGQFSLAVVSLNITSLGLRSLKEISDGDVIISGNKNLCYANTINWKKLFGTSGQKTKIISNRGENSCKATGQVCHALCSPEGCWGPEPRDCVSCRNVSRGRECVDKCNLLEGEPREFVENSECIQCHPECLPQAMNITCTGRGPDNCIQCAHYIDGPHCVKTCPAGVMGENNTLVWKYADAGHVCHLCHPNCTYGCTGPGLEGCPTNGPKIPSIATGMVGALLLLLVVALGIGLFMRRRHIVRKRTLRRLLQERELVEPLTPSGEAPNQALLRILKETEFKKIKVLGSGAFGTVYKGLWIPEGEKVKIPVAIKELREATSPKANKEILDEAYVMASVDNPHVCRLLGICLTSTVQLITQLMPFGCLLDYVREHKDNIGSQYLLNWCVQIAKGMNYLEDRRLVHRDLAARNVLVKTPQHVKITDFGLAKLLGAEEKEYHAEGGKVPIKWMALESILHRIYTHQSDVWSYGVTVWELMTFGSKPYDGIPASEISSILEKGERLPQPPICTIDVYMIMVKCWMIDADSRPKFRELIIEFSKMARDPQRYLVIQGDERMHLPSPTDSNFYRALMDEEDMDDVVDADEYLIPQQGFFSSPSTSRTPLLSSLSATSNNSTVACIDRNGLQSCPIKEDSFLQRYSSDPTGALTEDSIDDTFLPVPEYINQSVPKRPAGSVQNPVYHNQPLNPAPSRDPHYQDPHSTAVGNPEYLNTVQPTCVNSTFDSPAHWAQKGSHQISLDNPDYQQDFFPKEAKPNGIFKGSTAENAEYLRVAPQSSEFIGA
Sequence of Left-right determination factor 2 (Homo sapiens) (O00292 whole entry, looked up): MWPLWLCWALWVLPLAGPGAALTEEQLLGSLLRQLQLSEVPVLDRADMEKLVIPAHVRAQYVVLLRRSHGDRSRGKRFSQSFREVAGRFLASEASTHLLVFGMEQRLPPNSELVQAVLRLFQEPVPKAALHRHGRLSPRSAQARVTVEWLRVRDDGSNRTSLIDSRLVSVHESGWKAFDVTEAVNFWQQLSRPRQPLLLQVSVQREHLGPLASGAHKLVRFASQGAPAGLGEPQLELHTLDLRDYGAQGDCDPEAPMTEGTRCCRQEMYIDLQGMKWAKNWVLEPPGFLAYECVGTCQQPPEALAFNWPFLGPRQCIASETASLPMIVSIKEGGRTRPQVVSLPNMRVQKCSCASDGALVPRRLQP

CO[C@H]1O[C@H](CO)[C@@H](OC(=O)Nc2ccc3c(c2)OCO3)[C@H](OC(=O)Nc2ccccc2)[C@@H]1OC(=O)Nc1ccccc1
composite z-score [1]: 0.966
composite z-score [2]: 0.0085
composite z-score [3]: 0.0249
z-score [4]: -0.788 (inactive)
composite z-score [5]: 1.46
composite z-score [6]: 1.16
composite z-score [7]: -0.228
composite z-score [8]: 0.479
composite z-score [9]: -0.0463
composite z-score [10]: -0.0204
composite z-score [11]: 1.45
z-score [12]: -1.69
composite z-score [13]: -0.0553
composite z-score [14]: 1.01
composite z-score [15]: -0.677
composite z-score [16]: 0.129
composite z-score [17]: 0.0796
composite z-score [18]: 0.953
composite z-score [19]: 0.949
composite z-score [20]: 0.902

COc1ccc(CCN2C(=O)[C@@]3(c4ccc([N+](=O)[O-])cc4)CC(=O)N(CC45CC6CC(CC(C6)C4)C5)[C@@H]3c3ccc(CO)cc32)cc1
composite z-score [1]: 1.42
composite z-score [2]: 0.463
composite z-score [3]: 0.761
z-score [4]: -0.604 (inactive)
composite z-score [5]: -0.212
composite z-score [6]: 0.592
composite z-score [7]: -0.645
composite z-score [8]: -0.203
composite z-score [9]: -0.369
composite z-score [10]: 0.718
composite z-score [11]: -0.047
z-score [12]: -0.673
composite z-score [13]: 0.16
composite z-score [14]: 0.207
composite z-score [15]: -0.474
composite z-score [16]: -0.0101
composite z-score [17]: -0.181
composite z-score [18]: -0.476
composite z-score [19]: 0.352
composite z-score [20]: 0.119

C#CCNC(/C=C/c1ccccc1)CO (stereo not given)
composite z-score [1]: 0.0921
composite z-score [2]: -0.234
composite z-score [3]: -0.565
z-score [4]: 0.00978 (inactive)
composite z-score [5]: 0.311
composite z-score [6]: 0.149
composite z-score [7]: 0.553
composite z-score [8]: 0.326
composite z-score [9]: 0.545
composite z-score [10]: 0.394
composite z-score [11]: 0.105
z-score [12]: 0.501
composite z-score [13]: 0.421
composite z-score [14]: -0.0934
composite z-score [15]: -0.448
composite z-score [16]: -0.172
composite z-score [17]: 0.0121
composite z-score [18]: -0.0784
composite z-score [19]: 0.296
composite z-score [20]: 0.331

COC(=O)[C@@]1(Cc2ccc(OC)cc2)[C@H]2c3cc(C(=O)N(C)C)n(CCc4ccc(OC)c(Br)c4)c3C[C@H]2CN1C(=O)c1ccccc1
composite z-score [1]: 0.843
composite z-score [2]: 1.98
composite z-score [3]: 1.47
z-score [4]: -1.13 (inactive)
composite z-score [5]: 0.77
composite z-score [6]: 1.02
composite z-score [7]: -0.405
composite z-score [8]: 1.04
composite z-score [9]: -0.884
composite z-score [10]: 0.463
composite z-score [11]: 1.33
z-score [12]: -2.54
composite z-score [13]: -0.239
composite z-score [14]: 2.23
composite z-score [15]: 1.54
composite z-score [16]: 0.36
composite z-score [17]: 2.03
composite z-score [18]: 1.19
composite z-score [19]: 1.73
composite z-score [20]: 1.98

O=C(NCC(O)CO)[C@]1(Cc2ccccc2)N=C(c2ccc(OCCCO)cc2)O[C@@H]1c1ccccc1 (stereo not given in full)
composite z-score [1]: 1.51
composite z-score [2]: 1
composite z-score [3]: 0.955
z-score [4]: -1.47 (inactive)
composite z-score [5]: -0.23
composite z-score [6]: -0.0255
composite z-score [7]: -1.25
composite z-score [8]: -0.376
composite z-score [9]: -0.197
composite z-score [10]: 0.148
composite z-score [11]: 0.679
z-score [12]: -0.378
composite z-score [13]: -1.48
composite z-score [14]: 2.61
composite z-score [15]: 1.31
composite z-score [16]: 0.225
composite z-score [17]: -0.0642
composite z-score [18]: 1.68
composite z-score [19]: 2.64
composite z-score [20]: 2.27

CC(C)=C1C(=O)C(c2ccccc2)=C2CN3C(=O)N(CCc4ccccc4)C(=O)[C@]3(Cc3ccccc3)[C@H]21
composite z-score [1]: -0.34
composite z-score [2]: 0.809
composite z-score [3]: 1.25
z-score [4]: 0.514 (inactive)
composite z-score [5]: -0.316
composite z-score [6]: -0.121
composite z-score [7]: -0.972
composite z-score [8]: -0.356
composite z-score [9]: -1.86
composite z-score [10]: 0.64
composite z-score [11]: -1.85
z-score [12]: 0.219
composite z-score [13]: -1.54
composite z-score [14]: 1.31
composite z-score [15]: 0.197
composite z-score [16]: -0.0384
composite z-score [17]: 0.251
composite z-score [18]: -0.408
composite z-score [19]: -0.0829
composite z-score [20]: -0.496

CC(C)CNC(=O)[C@@]1(C)c2ccccc2C(=O)N(Cc2ccc(OC(F)(F)F)cc2)[C@H]1c1ccc(CO)cc1
composite z-score [1]: -0.857
composite z-score [2]: 0.629
composite z-score [3]: 1.14
z-score [4]: 0.581 (inactive)
composite z-score [5]: -0.494
composite z-score [6]: -0.694
composite z-score [7]: -1.15
composite z-score [8]: -0.877
composite z-score [9]: -0.973
composite z-score [10]: 0.159
composite z-score [11]: -1.2
z-score [12]: 0.173
composite z-score [13]: -1.22
composite z-score [14]: -0.381
composite z-score [15]: 0.787
composite z-score [16]: -0.147
composite z-score [17]: -0.0769
composite z-score [18]: 0.264
composite z-score [19]: 1.5
composite z-score [20]: -0.36

COc1ccc(CCNC(=O)[C@@]2(c3ccc([N+](=O)[O-])cc3)CC(=O)N(C(C)C)[C@@H]2c2ccc(CO)cc2)cc1
composite z-score [1]: 1.25
composite z-score [2]: 0.716
composite z-score [3]: 1.24
z-score [4]: -0.58 (inactive)
composite z-score [5]: -0.787
composite z-score [6]: -0.767
composite z-score [7]: -1.57
composite z-score [8]: -1.67
composite z-score [9]: -1.43
composite z-score [10]: -0.445
composite z-score [11]: 0.0008
z-score [12]: -0.309
composite z-score [13]: -1.6
composite z-score [14]: -0.63
composite z-score [15]: -0.0462
composite z-score [16]: -0.129
composite z-score [17]: 0.0557
composite z-score [18]: 0.132
composite z-score [19]: 0.228
composite z-score [20]: -0.631

C=CCc1cccc([C@H]2N[C@H](C(=O)O)CC[C@@H]2C)c1
composite z-score [1]: 0.289
composite z-score [2]: -0.6
composite z-score [3]: -0.832
z-score [4]: -0.704 (inactive)
composite z-score [5]: 0.219
composite z-score [6]: 0.706
composite z-score [7]: 0.793
composite z-score [8]: 0.778
composite z-score [9]: 1.22
composite z-score [10]: 1.12
composite z-score [11]: 0.175
z-score [12]: -0.222
composite z-score [13]: 0.956
composite z-score [14]: -0.962
composite z-score [15]: -1.26
composite z-score [16]: -0.232
composite z-score [17]: -0.271
composite z-score [18]: -0.539
composite z-score [19]: 0.0883
composite z-score [20]: -0.142

CC(C)NC(=O)[C@@]1(Cc2ccccc2I)c2ccccc2C(=O)N(C2CCCCC2)[C@H]1c1ccc(CO)cc1
composite z-score [1]: 1.02
composite z-score [2]: 0.65
composite z-score [3]: 0.793
z-score [4]: 0.129 (inactive)
composite z-score [5]: 1.1
composite z-score [6]: 1.2
composite z-score [7]: 0.118
composite z-score [8]: 1.35
composite z-score [9]: 0.4
composite z-score [10]: 0.386
composite z-score [11]: 1.46
z-score [12]: -1.21
composite z-score [13]: 0.398
composite z-score [14]: 1.48
composite z-score [15]: 0.458
composite z-score [16]: -0.0792
composite z-score [17]: 0.448
composite z-score [18]: 0.982
composite z-score [19]: 0.977
composite z-score [20]: 1.32

C=CC[C@@]12N=C(c3ccc(OCCCO)cc3)O[C@@H]1c1ccccc1CN(Cc1ccccc1)C2=O
composite z-score [1]: 1.67
composite z-score [2]: 0.761
composite z-score [3]: 0.757
z-score [4]: -0.291 (inactive)
composite z-score [5]: 0.623
composite z-score [6]: 1.28
composite z-score [7]: -0.0152
composite z-score [8]: 0.0791
composite z-score [9]: 0.191
composite z-score [10]: 1.01
composite z-score [11]: 1.17
z-score [12]: -3.23
composite z-score [13]: -0.397
composite z-score [14]: 1.06
composite z-score [15]: 0.429
composite z-score [16]: -0.0403
composite z-score [17]: 0.116
composite z-score [18]: 0.87
composite z-score [19]: 1.08
composite z-score [20]: 1.56
